Laboratory results taken from PubChem BioAssay AID651819 (National Center for Advancing Translational Sciences (NCATS), 2012).
Hit rate of the full screen: of about 360,000 compounds, about 1,100 (0.31%) were called active. The entries come from a sample that favours actives as a whole. A number with no mark means an inactive call. Cut-off read from the data, not from the text of the source: active = activity change below about -30%; inactive = the rest.

Tested on: cytosolic chaperonin (CCT/TRiC complex)
Assay: High-Throughput Screening for Modulators of Cytosolic Chaperonin Activity
Conditions: purified chaperonin ATPase assay, HTRF ADP detection, 30 min; hits give low values
Text: The eukaryotic chaperonin named TRiC (for TCP-1 ring complex), also called CCT (for chaperonin containing TCP1), is an essential and conserved chaperone required for the folding and activation of 10-15% of the proteins encoded by the human genome. […] Despite its central role in cellular folding, little is known about TRiC mechanism and mode of substrate binding. Currently, no specific TRiC inhibitors are available. Given the early promise of other chaperone-directed inhibitors as cancer therapeutics (e.g. HSP90 inhibitors), inhibitors of TRiC activity may also selectively target transformed cells and have potential use as therapeutics for cancer.
To this end, a miniaturized assay was developed to screen against the Molecular Libraries Small Molecule Repository (MLSMR).
NIH Chemical Genomics Center [NCGC]
NIH Molecular Libraries Probe Centers Network [MLPCN]
Assay Submitter (PI): Judith Frydman, Stanford University
1.5 uL/well TRiC enzyme suspended in buffer (30 mM TRIS pH7.4, 100 mM KCl, 5 mM MgCl2, 1 mM DTT) was added with BioRAPTR FRD dispenser at 40 nM or 20 nM (based on the enzymatic activity of used batches) final concentration to a white solid bottom medium binding 1536-well plate (Greiner Bio-One, Monroe, NC), and quickly spanned down. 23 nl/well of compound solutions in DMSO were added with a pintool transfer (Kalypsis, San Diego, CA) at a single 76 uM final concentration. Next, 1.5 µl/well ATP was dispensed with BioraptR at 10 uM final concentration after which the plates were incubated at 37 deg C for 30 min. HTRF(R) Transcreener(R) ADP (Cisbio US, Bedford, MA) detection reagents were prepared accordingly to the protocol and dispensed into the plate (1.5 uL/well each), incubated for 30 min at ambient temperature. Then, the plates were read using Envision reader with excitation at 330nm and emission at 615nm (Eu(3)-Cryptate donor signal) and 665nm (d2 acceptor signal). The ratio of […] was calculated for each well.
% is set by controls: 0 for no effect and ±100 for the full control effect.

With `Cc1c(O)c(C)c2c(c1O)C(=O)C[C@@H](c1ccccc1)O2` the activity change was -31.9% (active).
For `O=C(Cn1nc([N+](=O)[O-])nc1Br)NC1CCCCC1`, the activity change was -63% (active).
`Nc1ccc(OCC(O)C[n+]2ccc(CCS(=O)(=O)[O-])cc2)cc1` (configuration not stated) was tested, and the activity change was -32.1% (active).
`COC(=O)c1ccc(-n2cnc3ccccc32)nc1` was tested, and the activity change was -67.7% (active).
`Cc1ccc(-c2nc(CS(=O)(=O)CC(=O)NCc3ccc4c(c3)OCO4)c(C)o2)cc1` was tested, and the activity change was -39.8% (active).
`O=C(CCc1nnc2ccc(NCc3ccco3)nn12)Nc1cc(F)ccc1F` was tested, and the activity change was -33.9% (active).
For `CC(=O)c1c(C)n(-c2ccc(C)cc2)c2ccc(O)cc12`, the activity change was -47.3% (active).
For `Cc1ccccc1CNC(=O)CCC(=O)N1Cc2ccccc2Oc2ncccc21`, the activity change was -84.3% (active).
With `Brc1ccc(-c2csc(N/N=C/c3ccc4c(c3)OCO4)n2)cc1` the activity change was -49.7% (active).
`O=C(CCCCCn1c(=S)[nH]c2ccsc2c1=O)NC1CCCCC1` was tested, and the activity change was -30.8% (active).
`COc1ccc(CC(=O)c2ccc(O)cc2O)cc1OC` was tested, and the activity change was -38.8% (active).
`O=C(CSCc1c(Cl)cccc1Cl)NN1C(=O)c2ccccc2C1=O` was tested, and the activity change was -44% (active).
For `Cc1cc(=O)oc2ccc(OCC(=O)O)cc12`, the activity change was -57.7% (active).
`CN1CCN(c2cc3c(cc2F)c(=O)c(C(=O)O)cn3CCF)CC1` was tested, and the activity change was -35.1% (active).
In the case of `O=C(NCc1ccncc1)C(=O)NCC1OCCN1S(=O)(=O)c1ccc(Br)cc1` (configuration not stated), the activity change was -45.4% (active).
With `CN(C)S(=O)(=O)N1CCC(Oc2cccc(C(=O)NCCCC3CCCC3)c2)CC1` the activity change was -87.6% (active).
With `Cc1[nH]n(C)c(=O)c1C(=O)c1c(-c2c(Cl)cccc2Cl)noc1C` the activity change was -45.8% (active).
In the case of `Cc1cccc(N)c1SC1CCCCC1O` (configuration not stated), the activity change was -39.7% (active).

Point of comparison: `C=CS(=O)c1sc(Cl)c(N2CCOCC2)c1[N+](=O)[O-]` (configuration not stated), activity change -1.53%. Against it:
- O=C1CC(c2ccccc2)C(=O)N2C(=O)CC(c3ccccc3)C(=O)N12 (configuration not stated) — lower, -3.94%
- COc1ccc2c(c1)C(=O)CC(c1ccccc1)O2 (configuration not stated) — higher, 0.324%
- CCc1ccc(C(=O)N2CCN(S(=O)(=O)c3sc(C(=O)O)c(C)c3C(=O)O)CC2)cc1 — lower, -1.96%
- COC(=O)CN(c1nc(C)c(Cl)c(OC)n1)S(=O)(=O)c1ccc(C)cc1 — higher, 2.28%
- CC1CCC2(CC1)NC(=O)N(CC(=O)c1cccn1C)C2=O (configuration not stated) — higher, 0.876%
- Cc1cc(C(F)F)nn1CC(=O)NC1CCCCCC1 — higher, -0.636%
- Cc1nn(CC(=O)NC2CCCCC2)c(=O)c2cccn12 — higher, 0.008%
- COc1c(Br)cc2c(C)c(C(=O)N3CCOCC3)oc2c1Br — higher, -0.84%
- Cc1ccc2[nH]c(=O)c(CN(C)S(=O)(=O)c3cccc4nonc34)cc2c1 — lower, -2.6%
- CCCc1ccc(OCC(O)CN2CCN(C(=O)OCC)CC2)cc1 (configuration not stated) — higher, 0.305%
- CCc1ccc(S(=O)(=O)NCC(O)COc2ccc(OC)cc2)cc1 (configuration not stated) — higher, 2.49%
- O=C(Nc1cccc(Cl)c1Cl)c1ccccc1NC(=O)C1CC=CCC1C(=O)O (configuration not stated) — higher, 1.29%
- COC(=O)c1ccc(SCc2ccccc2)nc1 — higher, -0.717%
- O=C(c1ccc(Cl)cc1)n1cnc2ccccc21 — higher, -0.842%
- CS(=O)(=O)N(Cc1nc2sc3c(c2c(=O)[nH]1)CCCC3)C1CCCCC1 — lower, -3.6%
- COC(=O)c1sccc1N/N=C(\C)c1ccc(F)c(Cl)c1 — higher, 0.343%
- COc1ccc(CCNC(=O)CS(=O)(=O)Cc2nc(-c3ccc(C)cc3)oc2C)cc1OC — higher, -1.25%
- COc1ccc(-c2nc(CS(=O)(=O)CC(=O)NCc3cccc(Br)c3)c(C)o2)cc1 — higher, -0.857%
- CC12CN(Cc3ccccc3)CC(C)(CN(Cc3ccccc3)C1)C2=NO — higher, 1.91%
- CC(C)(C)CN1C(=O)C(=O)NC[C@H]1Cc1cccc2ccccc12 — lower, -2.37%
- CC(=O)c1ccc(NC(=O)CCc2nnc3ccc(NCc4ccco4)nn23)cc1 — higher, -1.16%
- CCOc1ccccc1NC(=O)CCc1nnc2ccc(NCc3ccco3)nn12 — higher, 1.37%
- COC(=O)[C@@]1(Cc2ccc(F)cc2)[C@H]2c3cc(C(=O)N(C)C)n(CCc4c[nH]c5ccc(OC)cc45)c3C[C@H]2CN1C(=O)c1ccccc1 — higher, -0.685%
- C=CCOc1ccc(/C=N/NC(=O)C(C)Sc2ccccn2)cc1OCC (configuration not stated) — lower, -2.2%
- O=C(NNC(=O)c1cccc(S(=O)(=O)Nc2ccc(Cl)cc2)c1)c1ccc(=O)[nH]c1 — higher, -0.309%
- CCc1ccc(/C=N/NC(=O)c2ccc(OC3CCCC3)cc2)s1 — lower, -13.3%
- CCOC(=O)c1c(CN2CCOCC2)n(-c2ccccc2)c2ccc(O)cc12 — higher, -1.1%
- CC(=O)c1c(C)n(-c2ccc(N(C)C)cc2)c2ccc(OCC(N)=O)cc12 — higher, 0.0827%
- Cc1ccc(CN2C(=O)CCC2C(=O)NCCCN2CCCCC2C)cc1 (configuration not stated) — higher, 0.0456%
- CC1CCN(c2ccc(S(=O)(=O)Nc3cc(C(=O)O)cc(C(=O)O)c3)cc2[N+](=O)[O-])CC1 — higher, -0.243%
- CCc1ccccc1NC(=O)Cc1cn(C)c2ccccc12 — lower, -2.82%
- O=C(NCc1ccco1)C1CCCN(S(=O)(=O)c2cccc3nonc23)C1 (configuration not stated) — higher, -0.959%
- Cc1ccc2c(c1)N(C(=O)CCC(=O)NCc1cccnc1)CCO2 — lower, -3.52%
- Cc1ccccc1CN1CCN(CC(=O)NCc2ccccn2)C1=O — higher, 0.386%
- COC(=O)[C@@H](NC(=O)NCc1cccc(OC)c1)C(C)C — lower, -2.29%
- COC(=O)Nc1ncc(CN2C(=O)c3ccccc3C2=O)s1 — higher, -0.4%
- Cc1noc(C)c1S(=O)(=O)N1CCCC(C(=O)Nc2nccs2)C1 (configuration not stated) — higher, -0.498%
- CC(Cc1cccs1)N(Cc1ccc(Cl)cc1)C(=O)c1ccncc1 (configuration not stated) — higher, 1.98%
- COc1ccc(C(O)c2nc(-c3ccc4c(c3)OCO4)cs2)cc1 (configuration not stated) — higher, -0.395%
- CC(O)(c1cccc(F)c1)c1nc(-c2ccc3c(c2)OCO3)cs1 (configuration not stated) — higher, -0.833%
- O=C(NCCCNC(=O)NC1CCCCC1)NC1CCCCC1 — lower, -1.85%
- Cc1cc(OC(=O)c2ccc(OC(C)C)cc2)c([N+](=O)[O-])c(=O)[nH]1 — higher, -0.062%
- O=C(CCC(=O)c1cccs1)NC1CCCCCC1 — higher, 0.811%
- CCCCC(CC)CNC(=O)CCCCn1c(=O)[nH]c2ccsc2c1=O (configuration not stated) — higher, 1.33%
- CCN(CC)CCCN=C(N)N — higher, -0.0838%
- CC(C)(C)C(=O)NC1CC2CCCC(C1)N2C(=O)Nc1ccccc1F (configuration not stated) — lower, -5.23%
- CC(C)C(NC(=O)C1CCC(C(C)(C)C)CC1)C(=O)NCCCN1CCCCC1 (configuration not stated) — higher, 0.128%
- COc1ccc(CCNC(=O)CCc2ccccc2O)cc1OC — higher, -0.891%
- O=C(Cc1ccccn1)c1ccc(O)cc1O — higher, -0.381%
- CC(=O)Cn1ncc(N2CCOCC2)c(Br)c1=O — lower, -7.2%
- O=C(CSCc1c(F)cccc1Cl)NCC1CCCO1 (configuration not stated) — higher, -0.136%
- O=C(CSCc1ccccc1Cl)NNC(=O)c1ccccc1 — higher, -0.322%
- CC(CO)(CO)NC(=O)c1ccc(=O)[nH]n1 — higher, 1.59%
- Cc1ccc(C)c(OCCC(=O)OCC(=O)c2ccc3c(c2)NC(=O)CO3)c1 — lower, -8.24%
- CCOC(=O)C1CCN(C(=O)COc2cc(C)c(Br)c(C)c2)CC1 — lower, -2.02%
- Cc1ccc(O)c(/C=N/NC(=O)COc2ccc3c(C)cc(=O)oc3c2)c1 — higher, 2.07%
- CC(=O)c1c(C)[nH]c(C(=O)COc2ccc3c(C)cc(=O)oc3c2)c1C — higher, -0.599%
- O=C(NCCC1CCCCN1S(=O)(=O)c1ccc(Cl)cc1)C(=O)NCc1ccco1 (configuration not stated) — higher, 2.22%
- CCOC(=O)[C@@H]1[C@H]2COc3ccc(Br)cc3[C@H]2N2C(=O)N(c3ccc(Cl)cc3)C(=O)[C@@]12C — higher, -1.17%
- CC1(C(=O)Nc2cccc3cccnc23)CCN1C(=O)CCC1CCCC1 (configuration not stated) — higher, 1.06%
- O=C1c2ccccc2C(O)N1Cc1ccccc1 (configuration not stated) — higher, -1.07%
- CCn1cc(C(=O)NCCO)c(=O)c2cc(F)c(N3CCN(C)CC3)cc21 — higher, -0.12%
- CCCCCCn1cc(C(=O)O)c(=O)c2cc(F)c(N3CCCCC3)cc21 — lower, -2.93%
- O=C(NCc1ccccc1)C(=O)NCC1OCCN1S(=O)(=O)c1ccc(Br)cc1 (configuration not stated) — higher, -1.3%
- COc1ccc(S(=O)(=O)N2CCOC2CNC(=O)C(=O)NCc2ccncc2)cc1OC (configuration not stated) — higher, 0.662%
- O=C1CCC(=O)N1c1ccc(NCCc2ccccc2F)c([N+](=O)[O-])c1 — lower, -1.58%
- Cc1ccccc1NC(=O)c1cc(S(=O)(=O)N2CCOCC2)cs1 — lower, -3.83%
- Cn1c(=O)c(=O)n(C)c2cc(S(=O)(=O)NCCc3ccccc3)ccc21 — lower, -5.22%
- CN(C(=O)c1cccc(OC2CCN(S(=O)(=O)N(C)C)CC2)c1)C1CCOC1 (configuration not stated) — lower, -4.71%
- COc1cccc(C(=O)NCCS(=O)(=O)NCC2CCCO2)c1 (configuration not stated) — higher, -0.161%
- Cc1onc(-c2c(F)cccc2Cl)c1C(=O)Nc1cccc(S(=O)(=O)N2CCCCC2)c1 — higher, -0.204%
- Cc1onc(-c2c(Cl)cccc2Cl)c1C(=O)c1c[nH]c(C(=O)NC2CC2)c1 — higher, 0.407%
- O=C1NC(c2ccccc2)=NC1(Nc1ccccn1)C(F)(F)F (configuration not stated) — higher, -1.42%
